The text below walks through data of PubChem BioAssay (NCATS).

Test [1] deals with Catechol O-methyltransferase (Homo sapiens) (UniProt P21964). The experiment in a line: Confirmatory Screen for Target Class Profiling of Small Molecule Inhibitors of Methyltransferases (AID 1745852; calls by dose curve; note: potency is the fitted concentration of half-maximal effect; for activity change, negative = inhibition: % is set by controls: 0 for no effect and ±100 for the full control effect). Conditions: MTase-Glo luminescence, SAH detection, recombinant enzyme; measured here: COMT max response; stronger effect = lower value.
Catechol O-methyltransferase (Homo sapiens), sequence (P21964 whole entry, looked up): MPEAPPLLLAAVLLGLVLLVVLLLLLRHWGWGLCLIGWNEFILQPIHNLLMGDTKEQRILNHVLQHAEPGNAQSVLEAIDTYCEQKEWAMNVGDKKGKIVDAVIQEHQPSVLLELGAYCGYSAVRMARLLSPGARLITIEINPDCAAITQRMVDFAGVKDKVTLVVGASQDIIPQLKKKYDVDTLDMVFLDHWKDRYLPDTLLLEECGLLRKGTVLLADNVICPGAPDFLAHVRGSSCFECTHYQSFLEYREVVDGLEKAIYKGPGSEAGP
The target in test [2] is Guanidinoacetate N-methyltransferase (Homo sapiens) (UniProt Q14353). The test is described as above. As to conditions: MTase-Glo luminescence, SAH detection, recombinant enzyme; activity change, negative = inhibition: at 57.3 µM (top of the series) unless noted.
The target in test [3] is Nicotinamide N-methyltransferase (Homo sapiens) (UniProt P40261). Described as above. Conditions: MTase-Glo luminescence, SAH detection, recombinant enzyme; measured here: NNMT max response; stronger effect = lower value.
Nicotinamide N-methyltransferase (Homo sapiens), sequence (P40261 whole entry, looked up): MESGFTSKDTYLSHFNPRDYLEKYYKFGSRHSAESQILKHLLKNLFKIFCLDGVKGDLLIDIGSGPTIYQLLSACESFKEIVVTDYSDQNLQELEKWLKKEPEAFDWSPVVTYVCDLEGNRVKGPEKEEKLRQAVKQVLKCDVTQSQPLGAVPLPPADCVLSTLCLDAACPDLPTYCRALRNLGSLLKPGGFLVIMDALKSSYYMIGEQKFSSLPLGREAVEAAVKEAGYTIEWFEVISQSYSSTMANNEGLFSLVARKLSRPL
The target in test [4] is Phenylethanolamine N-methyltransferase (Homo sapiens) (UniProt P11086). Described as above. Conditions: MTase-Glo luminescence, SAH detection, recombinant enzyme; measured here: PNMT max response; stronger effect = lower value.
Phenylethanolamine N-methyltransferase (Homo sapiens), sequence (P11086 whole entry, looked up): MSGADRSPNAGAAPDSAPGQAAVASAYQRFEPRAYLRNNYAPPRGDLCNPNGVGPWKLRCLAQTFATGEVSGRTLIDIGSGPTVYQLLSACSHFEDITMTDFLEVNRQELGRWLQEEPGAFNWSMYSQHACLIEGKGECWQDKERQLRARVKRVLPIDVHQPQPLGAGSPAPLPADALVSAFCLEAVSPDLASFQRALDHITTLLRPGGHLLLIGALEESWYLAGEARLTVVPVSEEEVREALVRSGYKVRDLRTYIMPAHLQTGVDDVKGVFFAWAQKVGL
Test [5] addresses Glutathione peroxidase 1 (Homo sapiens) (UniProt P07203). The experiment in a line: Primary qHTS Assay for Inhibitors of Recombinant Selenoprotein Glutathione Peroxidase 1 (GPX1) (AID 1845191). Note: nearly all actives have a fitted effect of over 65% in size. As to conditions: recombinant GPX1, GR-coupled NADPH fluorescence, 15 min; series mostly up to 48.8 µM. The procedure, abridged: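 NADPH consumption tracked by fluorescence at 340/450 nm between t=0 and t=15 min, room temperature. Final mix: 10 nM GPX1, 100 nM glutathione reductase, 1 mM GSH, 0.5 mM NADPH, 0.5 mM cumene hydroperoxide, 0.01% BSA; 30 min compound–enzyme preincubation.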
A general note: qHTS replaces the single test concentration by a dilution series.

For test [6], the target named is Phospholipid hydroperoxide glutathione peroxidase GPX4 (Homo sapiens) (UniProt P36969). In words: Primary qHTS Assay for Inhibitors of Recombinant Selenoprotein Glutathione Peroxidase 4 (GPX4) (AID 1845192). For activity change, negative = inhibition: % is set by controls: 0 for no effect and ±100 for the full control effect. Note: nearly all actives have a fitted effect of over 65% in size. As to conditions: recombinant GPX4, GR-coupled NADPH fluorescence, 15 min; series mostly up to 50 µM. The procedure, abridged:
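NADPH consumption followed by fluorescence at 340/450 nm, t=0 and after 15 min at room temperature. Reaction started with cumene hydroperoxide (0.5 mM final) after 30 min compound–GPX4 preincubation; final 200 nM GPX4, 100 nM GR, 1 mM GSH, 0.5 mM NADPH.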

Test [7] concerns the target Luciferin 4-monooxygenase (Photinus pyralis) (UniProt P08659). In words: Primary firefly luciferase (FLuc) qHTS assay for identification of artifact compounds. (AID 1845220).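 For activity change, negative = inhibition: plate controls were DMSO vehicle for no effect and no enzyme for full effect.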 Note: nearly all actives have a fitted effect of over 60% in size. Conditions: purified firefly luciferase, luminescence, 5 min; series mostly up to 54.1 µM. The procedure, abridged: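 Compounds sat 15 min at room temperature with 10 uM luciferin and 10 uM ATP (pH 7.6 Tris acetate). Firefly luciferase (10 nM final) was then added, and luminescence was read 5 min later. Data normalized to no-enzyme and DMSO controls were Hill-fitted.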

The nature of test [8]: Primary fluorescence-based thiol-reactive (MSTI) qHTS assay for identification of artifact compounds. (AID 1845221).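 Note: thiol-reactive compounds lower the probe fluorescence signal; nearly all actives have a fitted effect of over 65% in size.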 As to conditions: MSTI thiol-reactivity probe, 1 h; series mostly up to 53.8 µM. In short, it runs like this: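 qHTS titration of compound; 4 uM MSTI, PBS pH 7.4, 2% DMSO; 1 h RT, dark; fluorescence 525/598 nm; normalized to Acetyl-MSTI and MSTI; 4-parameter Hill fit.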

In test [9] the test system is Nanoluciferase (engineered Oplophorus gracilirostris luciferase). The experiment in a line: Primary Nanoluciferase (NLuc) qHTS assay for identification of artifact compounds. (AID 1845222).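 Note: 0% = DMSO and -100% = no enzyme.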 As to conditions: NLuc-conditioned medium, Nano-Glo luminescence, 5 min; series mostly up to 54.1 µM. The procedure, abridged:
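Luminescence from secreted NLuc (filtered, 1:55-diluted S16 cell medium) read 5 min after Nano-Glo substrate; compounds preincubated 15 min, RT. Hill fits of inhibition normalized to DMSO and no-enzyme.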

Test [10] in a line: Primary redox qHTS assay for identification of artifact compounds. (AID 1845223). As to conditions: Amplex Red/HRP redox cycling with DTT, fluorescence; series mostly up to 53.8 µM. In short, it runs like this: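 Redox-cycling detection via DTT (250 uM final) oxidation coupled to Amplex Red (25 uM)/HRP (250 mU/mL) in HBSS. 15 min preincubation plus 30 min after DTT, room temperature. Ex/Em 525/598 nm; 4-parameter Hill fit against DMSO and 10 uM DA3003.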

Test [11] can be described thus: Quantitative High-Throughput drug screen in 47 multiple myeloma cell lines against the NCATS MIPE library collection: FR4_PLB cell viability assay (AID 1918924; note: potency is the fitted concentration of half-maximal effect; nearly all actives have a fitted effect of over 35% in size). Conditions: FR4_PLB myeloma cells viability, CellTiter-Glo ATP, 48 h; series mostly up to 45.8 µM. The procedure, abridged: (§1)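 Myeloma cells (500 per well) were exposed to MIPE 4.0 compounds by pin transfer and incubated 48 hours at 37C, 5% CO2. Viability was read as ATP by CellTiter-Glo luminescence, normalised to DMSO (100%) and media-only (0%) wells.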
A general note: ATP-based viability assays read luminescence as a measure of living cells.

Test [12] is described as follows: Quantitative High-Throughput drug screen in 47 multiple myeloma cell lines against the NCATS MIPE library collection: Delta47_JCRB cell viability assay (AID 1918925; note: potency is the fitted concentration of half-maximal effect; nearly all actives have a fitted effect of over 45% in size). Conditions: Delta47 myeloma viability, CellTiter-Glo ATP, 48 h; series mostly up to 45.8 µM. In short, it runs like this: (§2)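 Steps: seed 500 cells per well; pin-transfer MIPE 4.0 library; incubate 48 h at 37C, 5% CO2, humidified; add CellTiter-Glo, 5 min room temperature; read luminescence.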

Test [13] can be described thus: Quantitative High-Throughput drug screen in 47 multiple myeloma cell lines against the NCATS MIPE library collection: EJM_DSMZ cell viability assay (AID 1918926; note: potency is the fitted concentration of half-maximal effect; nearly all actives have a fitted effect of over 30% in size). Conditions: EJM myeloma cell viability, CellTiter-Glo ATP, 48 h; series mostly up to 45.8 µM. In short, it runs like this: as §2
The nature of test [14]: Quantitative High-Throughput drug screen in 47 multiple myeloma cell lines against the NCATS MIPE library collection: AMO1_DSMZ cell viability assay (AID 1918927; note: potency is the fitted concentration of half-maximal effect; nearly all actives have a fitted effect of over 30% in size). Conditions: AMO1 myeloma cells viability, CellTiter-Glo ATP luminescence, 48 h; series mostly up to 45.8 µM. The procedure, abridged: as §2
Test [15] is described as follows: Quantitative High-Throughput drug screen in 47 multiple myeloma cell lines against the NCATS MIPE library collection: ARP1_JJKsccF8 cell viability assay (AID 1918928; note: potency is the fitted concentration of half-maximal effect; nearly all actives have a fitted effect of over 40% in size). Conditions: ARP1 myeloma cells viability, CellTiter-Glo ATP, 48 h; series mostly up to 45.8 µM. The procedure, abridged: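 CellTiter-Glo luminescence after 48 h exposure gives viability, scaled between DMSO-only (100%) and media-only (0%) controls. Library compounds are pinned onto 500 myeloma cells per well, incubated at 37C with 5% CO2.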

Test [16] is described as follows: Quantitative High-Throughput drug screen in 47 multiple myeloma cell lines against the NCATS MIPE library collection: ARD_JJKsccE7 cell viability assay (AID 1918929; note: potency is the fitted concentration of half-maximal effect). Conditions: ARD myeloma cell line viability, CellTiter-Glo, 48 h; series mostly up to 45.8 µM. In short, it runs like this: as §2
A short description of test [17]: Quantitative High-Throughput drug screen in 47 multiple myeloma cell lines against the NCATS MIPE library collection: Karpas620_DSMZ cell viability assay (AID 1918959). Note: potency is the fitted concentration of half-maximal effect; nearly all actives have a fitted effect of over 30% in size. As to conditions: Karpas620 myeloma viability, CellTiter-Glo ATP luminescence, 48 h; series mostly up to 45.8 µM. In short, it runs like this: as §1

“And” between values parts separate entries of the source, which are not always exact repeats. Equal entries are not always repeated. Inconclusive results are not listed. The source made the active and inactive calls. Unless noted, calls come from the whole dose curve; as a rule, active = well fitted curve in the direction sought with a large enough effect; inconclusive = small, poorly fitted or top-dose-only effect, or another doubt; inactive = no such curve, though single readings can be large; an effect the other way counts as inactive or inconclusive.

Phospholipid hydroperoxide glutathione peroxidase GPX4 (Homo sapiens), sequence (P36969 whole entry, looked up): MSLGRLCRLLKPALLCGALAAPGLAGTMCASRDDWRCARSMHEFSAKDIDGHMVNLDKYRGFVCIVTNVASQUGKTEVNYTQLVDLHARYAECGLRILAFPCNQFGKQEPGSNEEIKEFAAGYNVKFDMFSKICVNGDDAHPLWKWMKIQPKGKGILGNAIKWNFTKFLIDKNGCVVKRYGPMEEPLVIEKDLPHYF
Glutathione peroxidase 1 (Homo sapiens), sequence (P07203 whole entry, looked up): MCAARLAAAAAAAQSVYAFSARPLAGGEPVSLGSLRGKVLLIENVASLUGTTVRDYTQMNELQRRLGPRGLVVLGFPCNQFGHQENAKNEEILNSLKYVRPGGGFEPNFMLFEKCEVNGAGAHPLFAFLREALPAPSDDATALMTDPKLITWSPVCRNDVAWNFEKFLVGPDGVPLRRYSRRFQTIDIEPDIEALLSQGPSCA

As to `Nc1ncnc2c1c(-c1cccc(OCc3ccccc3)c1)cn2C1CC(CN2CCCC2)C1` (stereo unspecified), the values for the activity in [1], in test [3] and in test [4] were -58.1%, -68.2% and -98.1%, respectively. The Potency in test [2] was 27.1 µM (active); in [11], 26.4 µM (active); in [12], 0.059 µM (active); in test [13], 23.5 µM (active); in [14], 16.6 µM (active); in test [15], 16.6 µM (active). Moreover, the Potency is 1.18 µM (active) in test [16] and 5.9 µM (active) in [17]. Further, the Potency result in test [5], in [6], in [7], in test [8], in test [9] and in test [10] was “inactive” throughout.
Turning to `COc1cc2c(NC3CCN(C(C)C)CC3)nc(C3CCCCC3)nc2cc1OCCCN1CCCC1`, the activity in [1] is -9%; in test [3], -39.8%; in [4], -4.49%. Also, the activity change, negative = inhibition in test [2] is -6.26%. Moreover, the Potency entry in [5], in [6], in test [7], in test [8], in test [9] and in test [10] was “inactive” throughout. Also, the Potency in [11] is 7.43 µM (active); in test [12], 4.69 µM (active); in test [15] it was 7.43 µM (active); in test [17], 8.33 µM (active).
For `C[C@@H](Oc1cc(-c2cnn(C3CCNCC3)c2)cnc1N)c1c(Cl)ccc(F)c1Cl`, the activity is -38.2% and -62.1% in [1]; -57.8% and -68.4% in test [3]; -33.1% and -60.2% in test [4]. Moreover, the Potency was 27.1 µM (active) in test [2]; 18.7 µM (active) in test [11]; 2.09 µM (active) in test [12]; 18.7 µM (active) in [13]; 18.7 µM (active) in [14]; 8.33 µM (active) in [15]. In addition, the figures for the Potency in [16] and in test [17] were 11.8 µM (active) and 14.8 µM (active), respectively. For the same compound, the Potency result in test [5], in test [6], in [7], in [8], in test [9] and in test [10] was “inactive” in each case.
In the case of `Nc1ncnc2c1c(-c1cnc3[nH]ccc3c1)nn2C1CCCC1`, the activity in test [1] was -9.35%; in [3], -56.1%; in test [4], -52.4%. The activity change, negative = inhibition in [2] is 0.397%. The Potency entry in test [5], in test [6], in test [8], in [9] and in [10] was “inactive” in each case. In addition, the Potency in [11] is 0.662 µM (active); in test [12] it was 0.235 µM (active); in test [13] it was 6.62 µM (active); in test [14], 0.662 µM (active); in test [15], 0.743 µM (active); in test [16] it was 1.32 µM (active).
For the compound `CC[C@@H]1C(=O)N(C)c2cnc(Nc3ccc(C(=O)NC4CCN(C)CC4)cc3OC)nc2N1C1CCCC1`, the values for the activity in test [1], in [3] and in [4] were -18.1%, -45.4% and -31.6%, respectively. For the same compound, the Potency in test [2] is 21.7 µM (active); in test [11] it was 0.0235 µM (active); in test [13], 3.72 µM (active); in test [14] it was 0.0833 µM (active); in test [15] it was 0.0372 µM (active); in test [16] it was 0.0296 µM (active). Also, the Potency result in test [5] and in [6] was “inactive” each time.
Take `OCCCNc1cc(-c2ccnc(Nc3cccc(Cl)c3)n2)ccn1`: the activity in test [1] is -80.2%; in test [3], -65.5%; in [4], -82.3%. The Potency is 10.8 µM (active) in [2]; 0.118 µM (active) in [11]; 0.0264 µM (active) in test [12]; 0.118 µM (active) in test [13]; 0.0743 µM (active) in test [14]; 0.105 µM (active) in [15]. Besides, the values for the Potency in test [16] and in [17] were 0.0743 µM (active) and 0.0662 µM (active), respectively. In addition, the Potency entry in test [5], in test [6], in [7], in test [8], in test [9] and in test [10] was “inactive” throughout.
